Inhibition data for 30 compounds are collected here from ChEMBL document CHEMBL1157539, “Thousands of chemical starting points for antimalarial lead identification” (Nature, 2010).

What is called Inhibition is how much of the control response was suppressed. Low values mean a response near the control, high ones a response far below the control.

Common to all, as to type: functional
Test [1] deals with Plasmodium falciparum. Description: GSK_TCMDC: Inhibition of Plasmodium falciparum 3D7 in whole red blood cells, using parasite LDH activity as an index of growth. Test compounds present at 2uM.
Test [2] relates to Plasmodium falciparum. The experiment in a line: GSK_TCMDC: Inhibition of Plasmodium falciparum Dd2 in whole red blood cells, using parasite LDH activity as an index of growth. Test compounds present at 2uM.
Another test relates to HepG2. The experiment in a line: GSK_TCMDC: Percent inhibition of human HepG2 cell line. Test compounds present at 10uM.

`CC[C@H](NC(=O)c1c(CC2CCN(CC(C)=O)CC2)c(-c2ccccc2)nc2ccccc12)c1ccccc1`: the Inhibition in the test with Plasmodium falciparum [1] stood at 97%; in the test on Plasmodium falciparum [2] it was 96%; with HepG2, 7%.
On the same counts, the results for `O=C(CNCC1CCCCC1)Nc1cc(C(F)(F)F)ccc1Cl` are 86%, 67% and 1%.
On the same counts, the results for `COc1ccc2nc(N(CCCn3ccnc3)C(=O)C=Cc3cccs3)sc2c1.Cl` are 92%, 26% and 8%.
On the same counts, the results for `CC1CCN(C(=O)CSc2nc(-c3ccc(C(C)C)cc3)no2)CC1` are 98%, 84% and 0%.
Regarding `CCC(CC)N1CCN(CC(=O)Nc2ccc([N+](=O)[O-])cc2C(=O)Nc2cccc(OC)c2)CC1`, the Inhibition with Plasmodium falciparum [1] is listed as 100%; with Plasmodium falciparum [2], 35%; with HepG2, 35%.
For the compound `Cc1ccc(-c2cccc3c(NC(=O)Nc4ccc5nccc(N6CCN(C)CC6)c5c4)cccc23)cn1.Cl`, the Inhibition with Plasmodium falciparum [1] is listed as 90%; in the test on Plasmodium falciparum [2] it was 89%; in the test on HepG2, 6%.
On the same counts, the results for `O=C(N[C@H]1CCN(CCc2ccc(O[C@H]3CCNC3)cc2)C1)c1ccc(Cl)c(Cl)c1.O=C(O)C(F)(F)F` are 96%, 5% and 18%.
Consider `CCCOc1ccc(-c2nonc2NC(=O)c2ccccc2OC)cc1OCCC`, for which the results for the Inhibition in the test with Plasmodium falciparum [1], with Plasmodium falciparum [2] and with HepG2 were 98%, 82% and 23%, respectively.
On the same counts, the results for `O=C(CC(=O)C(F)(F)F)c1ccc2c(c1)OCO2` are 96%, 0% and 44%.
On the same counts, the results for `O=C(Cc1n[nH]c(=O)c2ccccc12)Nc1cccc(C(=O)Nc2cccc(C(F)(F)F)c2)c1` are 97%, 90% and 0%.
On the same counts, the results for `C=CCc1ccc(C[C@H](NC(=O)OC(C)(C)C)C(=O)OC)cc1` are 98%, 98% and 77%.
As to `N#Cc1cccc(Nc2nccc(NCC(O)c3cccc(C(F)(F)F)c3)n2)c1` (stereo not given), the Inhibition in the test on Plasmodium falciparum [1] came to 99%; in the test on Plasmodium falciparum [2], 84%; in the test on HepG2, 4%.
Turning to `CCOc1cc(Br)c(C(C)NC(=O)c2cccc(OC)c2)cc1OCC` (stereo not given), the Inhibition with Plasmodium falciparum [1] worked out at 90%; with Plasmodium falciparum [2] it was 37%; in the test on HepG2, 0%.
In the case of `Cc1cc(C(=O)N[C@H]2CCN(Cc3ccc(OCCCN(C)C)cc3)C2)ccc1Br.O=C(O)C(F)(F)F`, the Inhibition was found to be 97% in the test with Plasmodium falciparum [1], 62% in the test with Plasmodium falciparum [2] and 88% in the test with HepG2.
On the same counts, the results for `CN1CCN(c2ccc(Nc3ncc([N+](=O)[O-])c(Nc4ccccc4O)n3)cc2)CC1.O=C(O)C(F)(F)F` are 100%, 97% and 98%.
On the same counts, the results for `COc1nc2c(CCN3CC[C@@H](NCc4cc(C#N)c5c(c4)CCO5)[C@@H](O)C3)ccnc2cc1F.Cl` are 92%, 35% and 21%.
With `Nc1cccc(CNCc2ccc(-c3cccc(-c4nc5cc(F)ccc5[nH]4)c3)cc2)c1.O=C(O)C(F)(F)F`, the Inhibition in the test on Plasmodium falciparum [1] worked out at 100%; in the test with Plasmodium falciparum [2], 94%; in the test on HepG2 it was 36%.
Consider `CC(C)c1ccc(CN2CCC(CNC(=O)c3cc(-c4cccc(Cl)c4)cs3)C2)cc1.O=C(O)C(F)(F)F` (stereo not given), for which the Inhibition in the test with Plasmodium falciparum [1] turned out to be 99%; with Plasmodium falciparum [2], 43%; with HepG2, 42%.
On to `Cc1ccc(O)cc1Nc1ccnc2ccc(-c3cccc(CNCCN(C)C)c3)cc12`, for which the Inhibition amounted to 100% with Plasmodium falciparum [1], 46% with Plasmodium falciparum [2] and 0% in the test on HepG2.
As to `CN(C)Cc1c(O)ccc2[nH]c(-c3ccc(OC(F)(F)F)cc3)nc12`, the results for the Inhibition in the test with Plasmodium falciparum [1], in the test on Plasmodium falciparum [2] and in the test on HepG2 were 100%, 97% and 24%, respectively.
On the same counts, the results for `CC(C)(C)Nc1cc(C2CC2)nc(-c2ccccn2)n1` are 88%, 75% and 0%.
On the same counts, the results for `CC(C)CNCc1cccc(-c2ccccc2CN(C(=O)NCCc2ccccc2)C2CCN(Cc3ccccc3)CC2)c1.O=C(O)C(F)(F)F` are 89%, 82% and 42%.
On the same counts, the results for `Cc1ccc(F)cc1S(=O)(=O)Nc1cccc(CCN2CCC(N3CCCCC3)CC2)c1` are 96%, 9% and 15%.
As to `Br.CCOC(=O)c1cc(Cl)cc(Cl)c1OCCCON1C(=N)N=C(N)NC1(C)C`, the Inhibition is listed as 93% with Plasmodium falciparum [1], 97% in the test on Plasmodium falciparum [2] and 70% in the test on HepG2.
On the same counts, the results for `O=C(CSc1nc2ccc([N+](=O)[O-])cc2s1)Nc1ccccc1-c1ccccc1` are 80%, 49% and 0%.
On the same counts, the results for `C=C[C@]1(C)C[C@@H](OC(=O)NC(=O)CCCS(=O)(=O)c2nnc(C)s2)[C@]2(C)[C@H](C)CC[C@]3(CCC(=O)[C@H]32)[C@@H](C)[C@@H]1O` are 94%, 97% and 0%.
On the same counts, the results for `Cc1nc(-c2nc(N3CCC(C(N)=O)CC3)ncc2-c2ccsc2)sc1C` are 93%, 33% and 0%.
`Br.Oc1ccccc1CCNCC1CCc2ccccc2C1` (stereo not given): the Inhibition in the test with Plasmodium falciparum [1] was 98%; in the test on Plasmodium falciparum [2] it was 98%; in the test with HepG2 it was 37%.
For `COc1ccc2c(CCNc3nc(SC)ncc3C(=O)NCCc3ccc(F)cc3)c[nH]c2c1.O=C(O)C(F)(F)F`, the Inhibition with Plasmodium falciparum [1] was 91%; with Plasmodium falciparum [2], 49%; in the test with HepG2 it was 3%.
As to `CC(C)c1cccc(OCC2CCN(c3ccc(C(=O)Nc4ccccc4)cn3)CC2)c1`, the Inhibition in the test on Plasmodium falciparum [1] is listed as 95%; in the test with Plasmodium falciparum [2], 90%; with HepG2, 9%.
